Measurements taken from the supplement of paper PMC4188521.

What follows are targets tested with CCc1cnn2c(NCc3ccc[n+]([O-])c3)cc(N3CCCC[C@H]3CCO)nc12 [dinaciclib] (assay: cell viability remaining relative to DMSO control; higher = less cytotoxic (more viable cells)). Details: 100 nM; 24 h.
Procedure, shortened: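 Remaining viability is reported relative to DMSO-treated control wells, as a percentage of the DMSO control, using CellTiter-Glo ATP luminescence. Solid tumour cell lines from commercial cell banks were treated with 100 nM of the test compound for 24 hr, with final DMSO ≤0.2%. Results are averaged over 2–6 plates with triplicate wells on each plate.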
HEC108 gave a cell viability remaining of 63%.
Target DKMG has a cell viability remaining of 44%.
H446 was tested, and the cell viability remaining was 51.2%.
C32 was tested, and the cell viability remaining was 83%.
Target HEC151 has a cell viability remaining of 39%.
H23 gave a cell viability remaining of 41.9%.
Target MFE319 has a cell viability remaining of 78.3%.
For DETROIT562, the cell viability remaining was 34.6%.
HEC59 gave a cell viability remaining of 67.6%.
GRM gave a cell viability remaining of 47%.
For SW1088, the cell viability remaining was 58%.
With MCF7 the cell viability remaining was 76%.
OV56 gave a cell viability remaining of 59.1%.
Work on OV7 yielded a cell viability remaining of 73.4%.
For SW620, the cell viability remaining was 58.5%.
With H28 the cell viability remaining was 107%.
In the case of A101D, the cell viability remaining is reported as 33.9%.
In the case of BT549, the cell viability remaining is reported as 51.3%.
D283MED was tested, and the cell viability remaining was 43%.
For IGROV1, the cell viability remaining was 103%.
Work on HEC6 yielded a cell viability remaining of 57.7%.
For YAPC, the cell viability remaining was 56.3%.
For MCAS, the cell viability remaining was 82.8%.
NCI-H322 gave a cell viability remaining of 69.1%.
In the case of SCC4, the cell viability remaining is reported as 66.5%.
With A375 the cell viability remaining was 62%.
With COLO829 the cell viability remaining was 24.8%.
HCC1500 was tested, and the cell viability remaining was 46.2%.
HEC265 showed a cell viability remaining of 46.7%.
In the case of ESS1, the cell viability remaining is reported as 73.5%.
In the case of KPL1, the cell viability remaining is reported as 50.2%.
PC3 gave a cell viability remaining of 66.2%.
OVCAR4 gave a cell viability remaining of 49.6%.
